Here are results for 40 molecules from PubChem BioAssay (NCI).

About 83,000 compounds went through this panel and 20% of them were active in at least one assay; those are over-represented in the sample as a whole.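 Activity criterion: percent growth below 10, measured after cells in 96-well plates were exposed to a single compound concentration for 48 hours.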 Calls of active or inactive are those of the source.

In this assay the test system is CAKI-1 renal. The experiment in a line: NCI-60 one-dose screen, 48 h (100 = growth as untreated, 0 = no growth, -100 = all killed). The note with it: 10 µM unless noted. On the procedure:
Growth inhibition of the CAKI-1 human tumor cell line is measured as a screen for anti-cancer activity. Cells are grown in 96 well plates and exposed to the test compound for 48 hours. Compounds are tested at a single concentration, which is 10^-5 M for most compounds. The reported endpoint is percent growth (GI% or GIPRCNT), where numbers from 0 - 100% represent growth inhibition, and numbers from -100% - 0 represent cell death. For example, a value of 40 represents 60% growth inhibition. A value of 0 means no net growth occurred over the course of the experiment. A value of -40 indicates 40% of cells at the beginning of the experiment died by the end of the experiment. A value of -100 means all cells are dead at the end of the experiment.
NCI-60 Human Tumor Cell Lines Screen was performed using the standard one-dose NCI protocol, which is described in more detail at https://dtp.cancer.gov/discovery_development/nci-60/default.htm.
Compounds with GIPRCNT values below 10 were considered active. Activity score was based on GIPRCNT using the following formula: […]
Score is 0 for GIPRCNT values of 100 or above, 50 for GIPRCNT values of 0, and 100 for GIPRCNT values of -100.
On to `C#Cc1nc(C2=C(C)C(O)/C(=N/O)C2)cs1` (stereo not given), for which the growth was 76.5% (inactive).

For `CC1=C(C)C(=O)C(Nc2cccc(C(F)(F)F)c2)=C(Cl)C1=O`, the growth was 92.7% (inactive).

Take `COc1ccc(-c2nc3ccc(-c4nnc(SCC(=O)Nc5ccc(C(=O)/C=C/c6ccc(Cl)cc6)cc5)o4)cc3[nH]2)cc1OC`: the growth was 100% (inactive).

For `COC(=O)C1CN(S(=O)(=O)/N=C2\NC(=O)NC2=C(Cl)Cl)C1`, the growth was 101% (inactive).

Take `C=C1CC[C@H]2[C@@](C)(CCC3OC(c4ccc(OCc5cn(C6CC(OC(C)=O)C(OC(C)=O)C(COC(C)=O)O6)nn5)cc4)OC[C@]32C)[C@@H]1/C=C/C1=CCOC1=O` (stereo not given in full): the growth is 77% (inactive).

`O=C1Nc2ccccc2Oc2ccc(S(=O)(=O)CC3CO3)cc21` (stereo not given): the growth was 44.1% (inactive).

`CNC(=O)c1cc(-c2ccc(NC(=O)Nc3ccc(N4CCN(C)CC4)c(C(F)(F)F)c3)cc2)nc2cccnc12`: the growth is -80.4% (active).

As for `CN(C)CCCOc1c2ccccc2nc2c1oc1ccc(Cl)cc12`, the growth was -6.35% (active).

In the case of `Nc1cc(-c2c[nH]c3ccccc23)nc2cc(-c3c[nH]c4ccccc34)nn12`, the growth was 59.4% (inactive).

As for `COc1ccc(NC(=O)c2sc3nc(-c4cnccn4)cc(-c4cccs4)c3c2N)cc1`, the growth was 36.4% (inactive).

For `Cc1cccc(/C=C/c2nn3c(-c4ccco4)nnc3s2)c1`, the growth is 91.4% (inactive).

As for `COc1ccc(C(=O)/C=C/c2ccc(OCc3ccc(C)cc3)c(OC)c2)cc1OC`, the growth is 61.4% (inactive).

For `NS(=O)(=O)c1cccc(Nc2nc(SCC(=O)c3ccc(Br)cc3)nc3ccccc23)c1`, the growth was -11.3% (active).

Regarding `Nc1cc(-c2c[nH]c3ccc(Cl)cc23)nc2cc(-c3c[nH]c4ccc(Cl)cc34)nn12`, the growth was 35.6% (inactive).

As for `O=C(Oc1ccc2ccc(=O)oc2c1)c1ccc(Cl)cc1`, the growth was 98.5% (inactive).

`Cn1c(SCC(=O)c2cccs2)nc2ccccc2c1=O`: the growth is 82.1% (inactive).

On to `COc1cc(/C=C/C(=O)c2cc(OC)c(OC)c(OC)c2)ccc1OCc1ccccc1`, for which the growth was 42% (inactive).

Turning to `COc1ccc(C(=O)c2cc(C(=O)/C=C/c3c(Cl)cccc3Cl)c3cc(C)ccn23)cc1`, the growth was 89.9% (inactive).

Turning to `CC(=O)Oc1ccccc1C(=O)Nc1ccc(C(=O)/C=C/c2ccncc2)cc1`, the growth is 62.6% (inactive).

Turning to `O=C1/C(=C/C2=Cc3ccccc3OC2)SC(=S)N1c1ccc(F)cc1`, the growth is 90.6% (inactive).

Consider `CCN(CC)c1ccc(C=O)c(OCc2cn(CC(=O)Nc3ccc(Cl)cc3)nn2)c1`, for which the growth is 57.5% (inactive).

In the case of `Clc1ccc2c(NCCCN3CCOCC3)c3oc4ccccc4c3nc2c1`, the growth was 30.4% (inactive).

As to `CSCCC(C(=O)O)N1C(=O)/C(=C/c2ccc(O)c(O)c2)SC1=S` (stereo not given), the growth was 95.6% (inactive).

Consider `COc1ccc(-c2nc3ccc(-c4nnc(SCC(=O)Nc5ccc(C(C)=O)cc5)o4)cc3[nH]2)cc1`, for which the growth is 101% (inactive).

Turning to `Cc1cc2nc3c4cc(Cl)ccc4n(CC(=S)NCCN(C)C)c3nc2cc1C`, the growth is -92.3% (active).

As to `CCOC(=O)c1c(Nc2ccccc2)nn2c(N)c(C#N)c(-c3ccc(OC)cc3)nc12`, the growth is 52.8% (inactive).

On to `COc1cc2nc(-c3ccc(C(F)(F)F)cc3)cc(OCCCNCC3CCCO3)c2cc1OC` (stereo not given), for which the growth was 8.44% (active).

As for `NS(=O)(=O)c1ccc(Nc2nc(Nc3ccccc3)nc(-n3nc(-c4ccccc4)cc3-c3ccccc3)n2)cc1`, the growth is 21% (inactive).

On to `N#Cc1nc(-c2ccccc2)oc1S(=O)(=O)N1CCN(CCc2ccccn2)CC1`, for which the growth is 54.3% (inactive).

For the molecule `N#Cc1nc(-c2ccccc2)oc1N1CC[C@@H](CO)C1`, the growth was 91.5% (inactive).

`CCCCCCNC(=O)Oc1ccc(/C(=C(/C)c2ccccc2)c2ccc(OCCN3CCCCCC3)cc2)cc1`: the growth was 35.9% (inactive).

With `Clc1ccc(-c2cn3cc(Cc4ccc(Cl)c(Cl)c4)sc3n2)cc1`, the growth was 42.6% (inactive).

In the case of `CN(C)S(=O)(=O)c1oc(-c2ccccc2)nc1C#N`, the growth was 53.7% (inactive).

As for `Cc1cc2nc3c4cc(Cl)ccc4n(CC(=O)NCCN(C)C)c3nc2cc1C`, the growth was 53.9% (inactive).

Turning to `COc1cc2nc(-c3ccc(Cl)cc3)cc(OCCCNCC3CCCO3)c2cc1OC` (stereo not given), the growth was 17.3% (inactive).

As to `COC1CCN(Cc2ccc3c(NNC(=O)c4cnccn4)nc4cc(F)ccc4n23)C1` (stereo not given), the growth was 16.8% (inactive).

For the molecule `Clc1ccc2c(NCCCn3ccnc3)c3oc4ccc(Cl)cc4c3nc2c1`, the growth was 60.5% (inactive).

As to `CN(C)c1ccc(/C=C2\Cc3c(F)ccc(Br)c3C2=O)cc1`, the growth is 82% (inactive).

Take `COc1ccc(-c2nc3ccc(-c4nnc(SCC(=O)Nc5ccc(C(=O)/C=C/c6ccccc6)cc5)o4)cc3[nH]2)cc1OC`: the growth was 97% (inactive).

`OC1CCc2c(-c3ccc4ncnc(N5CCc6cc(F)c(Cl)cc65)c4c3)cncc21` (stereo not given): the growth was 22.5% (inactive).
